Assay results reported in PubChem BioAssay AID1347428 (National Center for Advancing Translational Sciences (NCATS), 2020).
The campaign covered roughly 91,000 compounds. About 290 (0.32%) were called active. About 7% were inconclusive and are not listed. Calls come from the whole dose curve; as a rule, active = well fitted inhibition curve with a large enough effect; inconclusive = small, poorly fitted or top-dose-only effect; inactive = no such curve, though single readings can be large or run the other way. Only a selection was taken, and actives are over-represented in it overall.

What follows are molecules tested against Single-stranded DNA cytosine deaminase (Homo sapiens) (UniProt Q9GZX7) (assay: Primary qHTS assay for inhibitors of Activation Induced Cytidine Deaminase (AID): AID signal). Settings: AID deamination FRET fluorescence, UDG-coupled, 4 h; series mostly up to 115 µM; activity change, negative = inhibition: at the top concentration.
Text: Assay Provider (PI) Patricia Gearhart Ph.D.
National Institute on Aging
National Institute of Health (NIH), Bethesda, MD
Assay Provider (PI) Rahul Kohli Ph.D.
Perelman School of Medicine
University of Pennsylvania, Philadelphia, PA
Activation-Induced Deaminase (AID) is a cytosine deaminase which converts cytosine into uracil within stretches of ssDNA. The presence of uracil in DNA initiates a cascade of mutagenic DNA repair to introduce point mutations and DNA double strand breaks. Specific targeting of AID to the immunoglobulin heavy chain loci (Igh) promotes mutagenesis in the antibody variable region for somatic hypermutation (SHM) or switch regions leading to class switch recombination (CSR). However, AID also plays a role in accumulating unnecessary mutations across the genome. Mis-targeting of AID results in the initiation of tumor development and leads to greater drug resistance among cancer cells when continually expressed. To identify an AID inhibitor, a small molecule library will be screened in collaboration with NCATS core facility at NIH. To confirm biological function, inhibitors will be examined in an in vitro murine B-cell activation assay and subsequent secondary validation screens. Top molecules will be further screened to identify inhibitory efficacy against a wild type primary splenocytes assay. Using these approaches, we hope to identify a small molecule with great efficacy and low toxicity for use as a molecular probe to further characterize AID's intricacies, or even as a therapeutic.
A FRET based analysis of cytosine deamination, was developed to identify potential inhibitors of AID catalytic activity. This screen has two signal output, Read 1 evaluates the AID inhibition response. The second readout (Read 2) evaluates UDG response and is uses as a counterscreen to exclude false positive inhibitors. Inhibition in AID and inactivity in the UDG signal is the desired outcome for this assay.
SEQUENCE No. (e.g., 1, 2, 3, etc.); […] (e.g., Cells, Incubation, Reagent, etc.); VALUE; DESCRIPTION
1a; Reagent; 3 uL; [4/3x] 1 uM AID/2.67 U/mL UDG
1b; Reagent; 3 uL; 2 U/mL UDG
1c; Reagent; 3 uL; 1 uM AID
2a; Compound; 46 nL; Follow-up plates (0.64 uM - 10 mM)
2b; Control; 46 nL; ATA ([…] - 10 mM)
3; Time; 10 min; incubation at room temperature
5; Time; 4 hr; incubation at room temperature
6; Reagent; 4 uL; [2x] 250 mM NaOH
7; Time; 15 sec; centrifuge at 1000 rpm
8; Time; 30 min; incubation at room temperature
9a; Detection; fluorescence (Read 1: AID); EnVision (PerkinElmer) plate reader, 540 excitation and 590 emission filters
9b; Detection; fluorescence (Read 2: UDG); EnVision (PerkinElmer) plate reader, 560 excitation and 665 emission filters
NOTES (numbers refer to sequence above)
1a; Reagents were dispensed in a medium-binding black solid-bottom Greiner plates (789176F) using a BioRptr liquid dispenser. Dispense 3 uL of [4/3x] 1 uM AID (provided by Kohli lab) and [4/3x] 2 U/mL UDG (NEB M0280L) into columns 1, 2, 5 to 48.
1b; Dispense 3 uL of [4/3x] 2 U/mL UDG into column 3.
1c; Dispense 3 uL of [4/3x] 1 uM AID into column 4.
2a; Compound (7-points [uM] (0.64; 3.2; 16; 80; 400; 2,000; 10,000; 20,000) double pin-transferred (Dip Factor = 2) using the Kalypsys (Wako USA) pintool equipped with a 1536 pinhead for a final concentration range of 7.32 nM - 114 uM.
2b; 10 mM Aurintricarboxylic Acid (Sigma A1895) (ATA, 8-point, n = 2, 1:2.5 dilution in column 2) double pin-transferred (Dip Factor = 2) using the Kalypsys (Wako USA) pintool equipped with a 1536 pinhead for a [final] range of 186 nM - 114 uM.
3; Room temperature incubation.
4; Dispense 1 uL of substrate mixture from the Kohli lab [4x] […] DJC20 and [4x] 250 nM DJC23 into columns 1 to 48 .
5; Room temperature incubation.
6; Dispense 4 uL of substrate mixture [2x] 250 mM NaOH into columns 1 to 48.
7; Centrifugation step to remove bubbles.
8; Room temperature incubation
9a; Fluorescence signal (column label AID) was read using the EnVision plate reader. […]
% is set by controls: 0 for no effect and ±100 for the full control effect; potency is the fitted concentration of half-maximal effect.
Note: nearly all actives have a fitted effect of over 25% in size.

Sequence of Single-stranded DNA cytosine deaminase (Homo sapiens) (Q9GZX7 whole entry, looked up): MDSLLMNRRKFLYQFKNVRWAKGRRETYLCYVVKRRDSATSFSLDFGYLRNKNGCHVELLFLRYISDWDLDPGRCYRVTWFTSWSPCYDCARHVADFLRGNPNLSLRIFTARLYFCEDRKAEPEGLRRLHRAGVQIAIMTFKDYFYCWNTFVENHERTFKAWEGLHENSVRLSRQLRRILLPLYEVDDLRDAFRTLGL

| SMILES | activity change, negative = inhibition | Potency |
| --- | --- | --- |
| COC(=O)Cc1c(C)c2ccc(OCc3cccc(Cl)c3)cc2oc1=O | -4.26% (inactive) |  |
| CN(CCOc1ccc(Br)cc1)C(=O)CSc1nnnn1C | -1.3% (inactive) |  |
| O=C(Cc1ccc(Cl)c(Cl)c1)NCC1CN(Cc2ccccc2)CCO1 (configuration not stated) | -0.709% (inactive) |  |
| Cc1cccc(C(=O)OC2CCCN(C)C2)c1 (configuration not stated) | 1.04% (inactive) |  |
| O=C(OCC(=O)C12CC3CC(CC(C3)C1)C2)c1ccccc1Cl | -5.72% (inactive) |  |
| Cc1cccc(NC(=O)C(C#N)C(=O)CC(C)(C)C)c1 (configuration not stated) | -20.9% (inactive) |  |
| COC(=O)c1cc(S(=O)(=O)Nc2ccc(C)c(F)c2)c[nH]1 | -0.855% (inactive) |  |
| N#Cc1ccc(COC(=O)CCC(=O)c2ccccc2)cc1 | -10.1% (inactive) |  |
| O=C(CSc1ccc2c(c1)OCCO2)Nc1ccc2c(c1)OCCO2 | -9.11% (inactive) |  |
| CCn1ccc(C(=O)Nn2c(C)nc3sc4c(c3c2=O)CCC(C)C4)n1 (configuration not stated) | 1.64% (inactive) |  |
| O=C(N/N=C/c1ccccc1OCCOc1ccc([N+](=O)[O-])cc1)Nc1ccccc1 | -3% (inactive) |  |
| Cc1ccn2c(F)c(C(F)(F)F)nc2c1 | -2.88% (inactive) |  |
| CC(=O)N1CCC(NC(=O)c2cc(C)nc3cc(F)ccc23)CC1 | 9.52% (inactive) |  |
| Cc1ccc(OCCSc2nnc(COc3ccccc3Cl)n2C)cc1 | -23.4% (inactive) |  |
| CCCCc1c(C)nc2c(Cl)cccc2c1Cl | -2.47% (inactive) |  |
| Cc1[nH]nc2c1C(c1cccc(OCc3ccc(Cl)cc3)c1)C(C#N)=C(N)O2 (configuration not stated) | 8.28% (inactive) |  |
| c1ccc2cc(OCCSc3ccc4ccccc4n3)ccc2c1 | -1.21% (inactive) |  |
| CCOc1ccc(C(=O)CCC(=O)OCC(=O)c2ccc3c(c2)OCCO3)cc1 | 20.4% (inactive) |  |
| CN(CCOC(=O)c1cccs1)Cc1ccccc1 | -1.32% (inactive) |  |
| CC(C)(C)OC(=O)N1CCC(c2c(C(=O)N3CCN(c4cccc(Cl)c4)CC3)cnn2-c2cccc(Cl)c2)CC1 | -19.6% (inactive) |  |
| COC(=O)COc1cccc(C(=O)Nc2ccc(-c3nc4ccccc4o3)cc2)c1 | 2.24% (inactive) |  |
| Cc1ccc2c(c1)-c1cccc3cccc(c13)C2=O | -3.02% (inactive) |  |
| CCC/C=N/NC(=O)c1ccc(C)cc1C | -3.8% (inactive) |  |
| Cc1ccccc1NC(=O)CSC1=C(C#N)C(c2ccccc2F)CC(=O)N1 (configuration not stated) | -9.28% (inactive) |  |
| Cc1cc(Br)cc(C)c1O | 2.69% (inactive) |  |
| O=C(/C=C/c1ccc(OCc2ccccc2)cc1)c1cccnc1 | -9.09% (inactive) |  |

| SMILES | activity change, negative = inhibition | Potency |
| --- | --- | --- |
| COc1ccc(CCC(=O)NCc2ccc3c(c2)CCN3C(=O)c2ccc(F)cc2)cc1 | -16.6% (inactive) |  |
| O=C(CCC1CCCC1)NCc1ccncc1 | -3.62% (inactive) |  |
| COCCNc1nc(-c2ccccc2)c2cc(Br)ccc2n1 | -17.5% (inactive) |  |
| CCc1ccc(CCC(=O)NC)cc1 | -3.77% (inactive) |  |
| CC(C)c1ccc2c(c1)c(SC(C)(C)C)c(CC(C)(C)C(=O)O)n2Cc1ccc(Cl)cc1 |  | 79.4 µM (active) |
| COc1ccc(C(=O)/C(C#N)=C\c2ccccc2C(F)(F)F)cc1 | -17.9% (inactive) |  |
| Cc1cc(C(=O)OCc2cccc(C#N)c2)c(C)o1 | 2% (inactive) |  |
| N#Cc1cccc(NC(=S)NCCc2ccccc2)c1 | -15.4% (inactive) |  |
| O=C(COc1ccccc1)NCc1ccc2c(c1)CCN2C(=O)c1ccc(F)cc1 |  | 22.4 µM (active) |
| CCOc1ccc(NC(=O)Cn2cc(C(=O)c3ccc(C)cc3)c(=O)c3cc4c(cc32)OCCO4)cc1 | 2.34% (inactive) |  |
| COc1cc(C2SCCS2)ccc1OC(=O)c1ccc2c(c1)NC(=O)CS2 | -4.16% (inactive) |  |
| O=C(O)Cn1cccc(C(F)(F)F)c1=O | -5.47% (inactive) |  |
| Cc1cc(-c2ccccc2)c(-c2nc3ccccc3s2)[nH]1 | 67.1% (inactive) |  |
| Cc1cc(C)c(NC(=O)C(C)Oc2ccc(C#N)cc2)c(C)c1 (configuration not stated) | -8.62% (inactive) |  |
| O=Cc1cccc(Br)c1O | -2.6% (inactive) |  |
| CCC(=O)c1ccc(C2CCCCC2)cc1 | 0.556% (inactive) |  |
| COC(=O)Cc1c(C)c2ccc(OCc3ccc(F)cc3)cc2oc1=O | -9.33% (inactive) |  |
| O=C(NC/C(=N/NC(=O)c1cccnc1)c1ccccc1)c1ccccc1 | -6.31% (inactive) |  |
| Cc1cccc(CC(=O)N2CC(=O)Nc3ccc(F)cc3C2c2ccccc2)c1 (configuration not stated) | -10.3% (inactive) |  |
| N#Cc1c(SCC(=O)N2CCCC2)nc(N2CCOCC2)c2c1CCCC2 | -14.6% (inactive) |  |
| CCOC(=O)C1=C(CN(CCOC)Cc2ccco2)NC(=O)NC1c1cccc(OC)c1OC (configuration not stated) | -4.9% (inactive) |  |
| Cc1c(C)n(Cc2ccc(Cl)cc2)c2ccc(C(=O)N3CCN(c4ccccc4F)CC3)cc12 | -18.3% (inactive) |  |
| Cc1cc(NC(=O)C(C)Sc2nc(NC3CC3)c3ccccc3n2)no1 (configuration not stated) | -6.81% (inactive) |  |
| O=C(c1cnn(-c2ccc(F)cc2)c1-n1cccc1)N1CCN(c2ccc(F)cc2)CC1 | -15% (inactive) |  |
| COc1cc(OC)cc(-c2nc3nc(C)c(CCC(=O)Nc4ccccc4)c(C)n3n2)c1 | -12.3% (inactive) |  |
| COc1ccccc1CN1CCC(CNC(=O)c2cnn(-c3cccc(Cl)c3)c2C2CCN(C(=O)OC(C)(C)C)CC2)CC1 |  | 44.7 µM (active) |
